# Results as given in PubChem BioAssay (Tox21).
# Records with an inconclusive call do not appear. Calls of active or inactive are those of the source. Calls come from the whole dose curve; as a rule, active = well fitted activation curve with a large enough effect in the repeat runs; inconclusive = weak or mixed curves; inactive = no such curve, though single readings can be large or run the other way.
# Target: Nuclear receptor subfamily 1 group I member 2 (Homo sapiens) (UniProt O75469)
# Test: Human pregnane X receptor (PXR) small molecule agonists, qHTS assay (AID 1346982); note: nearly all actives have a fitted effect of over 35% in size
# Details: PXR-Luc HepG2, CYP3A4 luciferase reporter, 24 h; series mostly up to 92.4 µM; activation: at the top concentration
# Outline: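 PXR-Luc HepG2 cells (CYP3A4 promoter-driven luciferase) were seeded in medium with 5% charcoal-stripped FBS, left 5 hr at 37 C, then exposed to compounds in DMSO for 24 hr. Luminescence was read after ONE-Glo addition.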
# % is set by controls: 0 for no effect and ±100 for the full control effect; potency is the fitted concentration of half-maximal effect.
# Nuclear receptor subfamily 1 group I member 2 (Homo sapiens), sequence (O75469 whole entry, looked up): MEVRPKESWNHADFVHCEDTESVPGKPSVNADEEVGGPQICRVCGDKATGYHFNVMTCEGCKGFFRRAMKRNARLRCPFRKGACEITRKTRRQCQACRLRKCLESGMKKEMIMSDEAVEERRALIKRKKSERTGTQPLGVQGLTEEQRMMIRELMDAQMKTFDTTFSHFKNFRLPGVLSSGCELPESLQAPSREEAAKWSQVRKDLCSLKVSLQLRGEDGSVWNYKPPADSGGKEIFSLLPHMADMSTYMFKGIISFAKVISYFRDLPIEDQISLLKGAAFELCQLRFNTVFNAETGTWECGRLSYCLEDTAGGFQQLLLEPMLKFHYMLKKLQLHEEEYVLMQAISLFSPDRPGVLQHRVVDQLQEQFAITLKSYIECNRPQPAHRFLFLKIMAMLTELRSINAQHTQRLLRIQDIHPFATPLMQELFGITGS
SMILES,Potency,activation
c1ccc(CCCc2ccncc2)cc1,30.6 µM (active),
CCN(CC)c1ccc(C(=C2C=CC(=[N+](CC)CC)C=C2)c2ccc(S(=O)(=O)O)cc2S(=O)(=O)[O-])cc1,,-29.5% (inactive)
CC(C)(O)CCc1ccccc1,,11.2% (inactive)
CC(=O)OCC(C)C,,18.2% (inactive)
CC(C)(O)c1coc(S(=O)(=O)NC(=O)Nc2c3c(cc4c2CCC4)CCC3)c1,,-0.771% (inactive)
CCCCCCCCCCCCCCCC(=O)OCC,,-4.3% (inactive)
CN1C(CSCC(F)(F)F)Nc2cc(Cl)c(S(N)(=O)=O)cc2S1(=O)=O (centres undefined),29.8 µM (active),
CC1C(C)(C)C2=C(C(=O)CCC2)C1(C)C (centres undefined),,15.6% (inactive)
CCCCCCCCCCCCCC(=O)OCC(O)CO (centres undefined),,16% (inactive)
CC(C)C(O)C(C)(C)CO (centres undefined),,9.77% (inactive)
Cc1cccc(C)c1NC(=O)c1cc(S(N)(=O)=O)c(Cl)cc1O,,6.8% [at 42.5 µM] (inactive)
CC1CCCC(=O)C1=O (centres undefined),,9.38% (inactive)
O=C(NS(=O)(=O)/C=C/c1ccccc1)c1ccc(F)cc1Cl,19.3 µM (active),
Nc1ccc(F)cc1,,4.02% (inactive)
CCOc1ncc(F)c(=O)[nH]1,,-7.85% [at 42.5 µM] (inactive)
O=S(=O)(O)CO,,13.4% (inactive)
CCC(Cl)CC(Cl)C(Cl)C(Cl)C(Cl)C(C)Cl (centres undefined),1.19 µM (active),
O=CNNC=O,,5.6% (inactive)
CCC(C)(C)C(=O)O,,6.33% (inactive)
CCOC(=O)C(C)O (centres undefined),,-15.8% (inactive)

SMILES,Potency,activation
CCC(CO)(CO)CO,,-2.46% (inactive)
CCN(Cc1cccc(S(=O)(=O)O)c1)c1ccc(C(=C2C=CC(=[N+](CC)Cc3cccc(S(=O)(=O)O)c3)C=C2)c2ccccc2S(=O)(=O)[O-])cc1,,-43.5% [at 42.5 µM] (inactive)
CCN(CC)c1cccc(O)c1,35.1 µM (active),
CCCCCCC(O)CCCCCCCCCCC(=O)OC (centres undefined),,7.27% (inactive)
COC(C)(C)OC,,0.531% (inactive)
CCCCCCCC/C=C/C(=O)O,,-2.3% [at 42.5 µM] (inactive)
O=C(O)CO,,11% (inactive)
CCCCOC(=O)CCCCC(=O)OCCCC,,-22.7% (inactive)
CC(=O)NCCO,,-1.01% (inactive)
CSCC[C@H](NC(=O)[C@H](Cc1c[nH]c2ccccc12)NC(=O)CCNC(=O)OC(C)(C)C)C(=O)N[C@@H](CC(=O)O)C(=O)N[C@@H](Cc1ccccc1)C(N)=O,,0.179% [at 42.5 µM] (inactive)
FC(F)(F)C(F)(F)C(F)(F)C(F)(F)CCI,,-6.71% [at 42.5 µM] (inactive)
COC1CCC=CO1 (centres undefined),,-0.612% (inactive)
CCc1ccc(C)cc1,,3.9% (inactive)
O=C(O)CCS,,15.9% (inactive)
CC(C)C(=O)OCCOc1ccccc1,,-16.8% (inactive)
[Cl][Nd]([Cl])[Cl],,-4.23% (inactive)
NC(=O)CCCCC(N)=O,,2.27% (inactive)
CC(C)N(C)C,,1.83% (inactive)
Cc1oc(=O)oc1COC(=O)[C@@H]1N2C(=O)[C@@H](NC(=O)[C@H](N)c3ccccc3)[C@H]2SC1(C)C,,-5.62% [at 42.5 µM] (inactive)
